From ChEMBL document CHEMBL3433997, “St. Jude Leishmania screening dataset” (2016)

Key:
Format in all cases: functional
[1] = molecular target: Solute carrier family 2, facilitated glucose transporter member 1 (Homo sapiens) (UniProt P11166); test: ST_JUDE_LEISH: Cytotoxicity at 2uM final concentration against transgenic Leishmania Mexicana promastigotes LmGLUT1 that are glucose transport deficient and complemented with the human glucose transporter GLUT1. Activity is measured by DNA content using SYBR green in vitro
Solute carrier family 2, facilitated glucose transporter member 1 (Homo sapiens), sequence (P11166 whole entry): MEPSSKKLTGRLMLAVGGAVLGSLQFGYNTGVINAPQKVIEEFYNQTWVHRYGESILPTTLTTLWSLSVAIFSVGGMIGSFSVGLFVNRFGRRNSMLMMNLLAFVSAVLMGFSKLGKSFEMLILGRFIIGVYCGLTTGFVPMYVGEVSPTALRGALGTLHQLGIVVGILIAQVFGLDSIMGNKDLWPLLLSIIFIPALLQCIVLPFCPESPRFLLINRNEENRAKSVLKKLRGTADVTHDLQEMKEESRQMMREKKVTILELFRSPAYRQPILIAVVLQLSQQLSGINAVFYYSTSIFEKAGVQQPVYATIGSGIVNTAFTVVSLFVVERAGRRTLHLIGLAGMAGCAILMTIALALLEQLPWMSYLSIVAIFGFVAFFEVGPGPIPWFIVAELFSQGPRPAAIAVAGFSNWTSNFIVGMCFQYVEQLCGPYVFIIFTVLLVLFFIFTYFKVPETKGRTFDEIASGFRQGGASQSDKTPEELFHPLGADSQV

[2] = molecular target: Hexose transporter 1 (Plasmodium falciparum) (UniProt O97467); test: ST_JUDE_LEISH: Cytotoxicity at 2uM final concentration against transgenic Leishmania Mexicana promastigotes LmPfHT that are glucose transport deficient and complemented with the Plasmodium falciparum hexose transporter. Activity is measured by DNA content using SYBR green in vitro
[3] = molecular target: Glucose transporter (Leishmania mexicana) (UniProt O61059); test: ST_JUDE_LEISH: Cytotoxicity at 2uM final concentration against transgenic Leishmania Mexicana promastigotes LmGT2 that are glucose transport deficient and complemented with the L. Mexicana glucose transporter 2. Activity is measured by DNA content using SYBR green in vitro

Row | SMILES | inhibition [1] | inhibition [2] | inhibition [3]
1 | CCCCNCc1ccc(-c2nc(CN(CCCN3CCN(C)CC3)C(=O)Nc3cccc(Cl)c3)cs2)cc1 | 5.24% | 9.93% | 5.61%
2 | COc1ccc2ncc(F)c(CCN3CCC(CNC(=O)C(=O)c4c[nH]c5ccccc45)CC3)c2n1 | 6.8% | 7.49% | 1.37%
3 | O=C(NCc1cccc(F)c1)Nc1ccc(-c2ccc(-c3nc4cc(C(F)(F)F)ccc4[nH]3)cc2)cc1 | 0.8% | -0.45% | 1.77%
4 | CC(C)=CC1C(C(=O)n2c(=N)[nH]c3ccccc32)C1(C)C (stereo unspecified) | 9.13% | 7.8% | 5.36%
5 | N#Cc1cccc(Nc2cc(C(F)(F)F)nc(Nc3ccccc3)n2)c1 | 15.4% | 11.3% | 6.45%
6 | O=C(Nc1ccc(-c2ccccc2)cc1)Nc1cccc(Cn2ncc(N3CCNCC3)c(Cl)c2=O)c1 | -0.79% | 1.65% | 6.76%
7 | N=C(N)c1ccc(NC(=O)c2cc(Sc3ccc(O)c(C(=O)Nc4ccc(C(=N)N)cc4)c3)ccc2O)cc1 | 9.7% | 10.9% | 4.34%
8 | CCN(CC)CCCN1CCN(C(=O)c2cccc(-c3noc(C(F)(F)F)n3)c2)CC1 | 5.54% | 4.63% | 4%
9 | CCOc1ccc(C(=O)N2CCOC(CCN3CCC4(CCc5ccccc54)CC3)(c3ccc(Cl)c(Cl)c3)C2)cc1 (stereo unspecified) | 5.41% | 5.56% | 5.12%
10 | CC(=O)N1CCN(c2ccc(NC(=O)c3oc(-c4ccccc4)nc3C(F)(F)F)cn2)CC1 | 1.92% | 1.42% | 1.05%
11 | CCCCCCCc1c2c(C)c(C(=O)OCC)nc-2cc2n1CC(C)=C2C | 3.56% | 2.2% | 3.09%
12 | Cc1ccccc1CNc1nccc(NCCC(=O)Nc2ccccc2)n1 | 4.53% | 2.1% | 0.01%
